Source: the supplement of paper PMC10849652
Targets with a hit are over-represented here; the source holds about 7,900 in all. About 0.6% of all pairs of compound and target were hits.

Experiments:
Test in all cases: log2 fold change, soluble protein after heating vs DMSO (PISA); higher = thermal stabilisation; K562 cells, 10 uM, 30 min; active = over 0.2 and 3.5 SD of the protein, either way, in both replicates (recomputed)
[1] = compound: NC(=O)Nc1cc(-c2cccc(F)c2)sc1C(=O)N[C@H]1CCCNC1
Method in brief: (§1)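 K562 cells (2×10^6 cells/mL) were treated with 10 μM compound for 30 min, and aliquots were heated for 3 min over 48°C-58°C. Pooled aliquots were extracted in PBS with 0.5% NP-40 at 4°C, and the supernatant after 21,000xg for 90 min was measured by TMTpro 16plex LC-MS/MS with channel sums equalised. Reported thermal stability, relative to control samples and from duplicates, is a log2 fold change.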

[2] = compound: NC(=O)c1cnc(N[C@@H]2CCCC[C@@H]2N)nc1Nc1cccc(-n2nccn2)c1
Method in brief: as §1

[3] = compound: NC1(c2ccc(-c3nc4ccn5c(=O)[nH]nc5c4cc3-c3ccccc3)cc2)CCC1
Method in brief: as §1

[4] = compound: NCC(=O)Nc1ccc(-n2nc(C(F)(F)F)cc2-c2ccc3c(ccc4ccccc43)c2)cc1
Method in brief: as §1

entinostat = compound: Nc1ccccc1NC(=O)c1ccc(CNC(=O)OCc2cccnc2)cc1 [entinostat]
Method in brief: as §1

vorinostat = compound: O=C(CCCCCCC(=O)Nc1ccccc1)NO [vorinostat]
Method in brief: as §1

citarinostat = compound: O=C(CCCCCCNC(=O)c1cnc(N(c2ccccc2)c2ccccc2Cl)nc1)NO [citarinostat]
Method in brief: as §1

silmitasertib = compound: O=C(O)c1ccc2c(c1)nc(Nc1cccc(Cl)c1)c1ccncc12 [silmitasertib]
Method in brief: as §1

[5] = compound: O=C1NC(=O)C(c2cnc3ccccn23)=C1c1cn2c3c(cc(F)cc13)CN(C(=O)N1CCCCC1)CC2
Method in brief: as §1

[6] = compound: c1cc(OCCN2CCCCC2)cc(-c2n[nH]c3ccc(-c4nnc[nH]4)cc23)c1
Method in brief: as §1

Measured: log2 fold change

NASP (UniProt P49321)
inactive: [1] -0.009 | [2] -0.081 | [3] -0.06 | [4] -0.054 | entinostat 0.035 | vorinostat 0.028 | citarinostat 0.035 | silmitasertib 0.063 | [5] -0.034 | [6] -0.02

PAK1 isoform 2 (UniProt Q13153)
UniProt Q13153, sequence (Q13153 whole entry, looked up): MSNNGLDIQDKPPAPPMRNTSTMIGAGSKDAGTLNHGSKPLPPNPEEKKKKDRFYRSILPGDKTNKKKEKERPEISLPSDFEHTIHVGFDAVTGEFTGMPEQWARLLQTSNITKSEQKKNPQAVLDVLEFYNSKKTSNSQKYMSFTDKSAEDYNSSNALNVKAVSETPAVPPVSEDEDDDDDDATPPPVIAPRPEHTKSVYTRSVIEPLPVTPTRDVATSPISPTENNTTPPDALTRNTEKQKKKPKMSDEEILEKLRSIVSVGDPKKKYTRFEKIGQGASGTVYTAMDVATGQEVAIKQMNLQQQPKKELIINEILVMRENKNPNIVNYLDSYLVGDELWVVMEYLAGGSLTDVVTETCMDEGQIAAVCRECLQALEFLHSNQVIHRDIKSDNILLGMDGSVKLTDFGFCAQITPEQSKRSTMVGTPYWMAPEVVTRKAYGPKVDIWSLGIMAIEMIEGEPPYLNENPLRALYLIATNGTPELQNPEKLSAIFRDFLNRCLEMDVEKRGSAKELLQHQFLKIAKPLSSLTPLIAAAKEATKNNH
inactive: [1] -0.067 | [2] 0.051 | [3] 0.012 | [4] -0.083 | entinostat 0.021 | vorinostat 0.096 | citarinostat -0.033 | silmitasertib 0.043 | [5] -0.068 | [6] -0.032

OGFOD1 (UniProt Q8N543)
inactive: [1] 0.015 | [2] 0.021 | [3] -0.08 | [4] -0.056 | entinostat -0.002 | vorinostat 0.005 | citarinostat 0.012 | silmitasertib 0.02 | [5] -0.072 | [6] -0.006

PACS1 (UniProt Q6VY07)
inactive: [1] 0 | [2] 0.041 | [3] -0.081 | [4] -0.01 | entinostat 0.004 | vorinostat 0.022 | citarinostat -0.012 | silmitasertib -0.074 | [5] 0.062 | [6] -0.113

MORC3 (UniProt Q14149)
UniProt Q14149, sequence (Q14149 whole entry, looked up): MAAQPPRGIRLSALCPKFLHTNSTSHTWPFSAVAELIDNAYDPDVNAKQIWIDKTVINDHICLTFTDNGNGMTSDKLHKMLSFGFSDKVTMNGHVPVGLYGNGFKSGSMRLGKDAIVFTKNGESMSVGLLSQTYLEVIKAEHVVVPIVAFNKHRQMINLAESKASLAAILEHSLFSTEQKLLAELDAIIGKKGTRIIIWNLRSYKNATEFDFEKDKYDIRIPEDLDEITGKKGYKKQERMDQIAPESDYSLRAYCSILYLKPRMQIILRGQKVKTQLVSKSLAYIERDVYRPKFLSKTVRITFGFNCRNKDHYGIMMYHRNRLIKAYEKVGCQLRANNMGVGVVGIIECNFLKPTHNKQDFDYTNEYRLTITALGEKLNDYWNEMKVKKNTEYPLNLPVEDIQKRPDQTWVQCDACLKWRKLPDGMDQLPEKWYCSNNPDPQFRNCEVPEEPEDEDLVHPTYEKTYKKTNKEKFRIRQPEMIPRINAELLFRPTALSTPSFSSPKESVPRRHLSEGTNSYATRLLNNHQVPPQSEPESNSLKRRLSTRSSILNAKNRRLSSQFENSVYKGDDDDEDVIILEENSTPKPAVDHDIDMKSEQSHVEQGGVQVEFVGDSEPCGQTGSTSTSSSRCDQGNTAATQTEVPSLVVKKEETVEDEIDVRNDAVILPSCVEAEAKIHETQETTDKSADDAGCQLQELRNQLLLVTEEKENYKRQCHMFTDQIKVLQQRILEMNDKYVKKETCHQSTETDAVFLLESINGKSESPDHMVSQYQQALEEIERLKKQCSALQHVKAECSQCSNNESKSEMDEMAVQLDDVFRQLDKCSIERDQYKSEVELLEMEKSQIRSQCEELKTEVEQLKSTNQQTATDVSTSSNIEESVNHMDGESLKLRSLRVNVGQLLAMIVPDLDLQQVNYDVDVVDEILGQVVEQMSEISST
inactive: [1] 0.024 | [2] -0.047 | [3] -0.241 | [4] -0.22 | entinostat -0.021 | vorinostat -0.159 | citarinostat -0.118 | silmitasertib 0.201 | [5] -0.066 | [6] 0.089

NGLY1 (UniProt Q96IV0)
UniProt Q96IV0, sequence (Q96IV0 whole entry, looked up): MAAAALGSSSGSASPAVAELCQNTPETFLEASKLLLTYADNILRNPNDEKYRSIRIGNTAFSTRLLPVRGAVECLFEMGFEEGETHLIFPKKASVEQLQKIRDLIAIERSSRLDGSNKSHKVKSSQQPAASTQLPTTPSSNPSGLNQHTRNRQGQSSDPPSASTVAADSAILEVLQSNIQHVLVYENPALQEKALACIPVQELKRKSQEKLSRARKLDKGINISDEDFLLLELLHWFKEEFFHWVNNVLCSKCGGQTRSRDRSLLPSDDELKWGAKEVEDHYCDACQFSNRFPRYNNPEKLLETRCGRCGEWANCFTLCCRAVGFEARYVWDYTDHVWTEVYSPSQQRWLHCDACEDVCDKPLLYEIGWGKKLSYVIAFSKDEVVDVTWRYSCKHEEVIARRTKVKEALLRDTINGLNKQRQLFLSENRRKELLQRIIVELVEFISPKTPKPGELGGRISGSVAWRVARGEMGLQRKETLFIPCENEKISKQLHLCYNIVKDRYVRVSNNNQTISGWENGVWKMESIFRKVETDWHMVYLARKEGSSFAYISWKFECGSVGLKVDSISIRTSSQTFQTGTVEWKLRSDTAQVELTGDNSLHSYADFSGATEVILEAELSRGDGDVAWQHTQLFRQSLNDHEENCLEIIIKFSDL
inactive: [1] -0.073 | [2] 0.059 | [3] -0.151 | [4] -0.109 | entinostat 0.025 | vorinostat 0.008 | citarinostat 0.079 | silmitasertib 0.079 | [5] 0.059 | [6] -0.059

OSBPL8 (UniProt Q9BZF1)
UniProt Q9BZF1, sequence (Q9BZF1 whole entry, looked up): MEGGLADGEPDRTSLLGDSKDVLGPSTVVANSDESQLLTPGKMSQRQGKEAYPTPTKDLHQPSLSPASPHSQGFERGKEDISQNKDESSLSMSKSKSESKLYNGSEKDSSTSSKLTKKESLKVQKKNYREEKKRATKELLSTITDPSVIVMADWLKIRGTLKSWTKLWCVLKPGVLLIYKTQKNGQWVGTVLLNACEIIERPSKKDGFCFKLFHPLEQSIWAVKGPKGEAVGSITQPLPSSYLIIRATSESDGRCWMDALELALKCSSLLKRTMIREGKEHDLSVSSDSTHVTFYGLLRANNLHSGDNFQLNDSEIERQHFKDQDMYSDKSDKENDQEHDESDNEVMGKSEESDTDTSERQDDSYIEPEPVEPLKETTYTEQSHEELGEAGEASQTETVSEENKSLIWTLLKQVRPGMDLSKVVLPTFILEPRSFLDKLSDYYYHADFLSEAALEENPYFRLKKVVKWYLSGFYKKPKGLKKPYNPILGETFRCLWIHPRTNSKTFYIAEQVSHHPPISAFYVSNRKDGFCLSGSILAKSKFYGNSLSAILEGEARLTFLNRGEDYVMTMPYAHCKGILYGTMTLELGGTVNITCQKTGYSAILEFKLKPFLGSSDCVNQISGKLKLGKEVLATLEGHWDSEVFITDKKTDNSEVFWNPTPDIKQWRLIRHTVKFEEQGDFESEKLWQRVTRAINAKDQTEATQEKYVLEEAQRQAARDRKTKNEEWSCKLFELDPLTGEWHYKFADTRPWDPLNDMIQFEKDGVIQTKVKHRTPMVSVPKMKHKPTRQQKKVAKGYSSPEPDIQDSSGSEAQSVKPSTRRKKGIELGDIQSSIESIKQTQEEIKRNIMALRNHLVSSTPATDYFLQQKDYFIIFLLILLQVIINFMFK
inactive: [1] -0.06 | [2] -0.03 | [3] 0.063 | [4] 0.042 | entinostat 0.012 | vorinostat 0.049 | citarinostat 0.005 | silmitasertib 0 | [5] 0.079 | [6] -0.129

NOP53 (UniProt Q9NZM5)
inactive: [1] 0.054 | [2] 0.201 | [3] 0.353 | [4] 0.258 | entinostat -0.141 | vorinostat -0.051 | citarinostat -0.063 | silmitasertib 0.256 | [5] 0.285 | [6] -0.152

NDUFS8 (UniProt O00217)
inactive: [1] -0.049 | [2] -0.042 | [3] -0.163 | [4] -0.018 | entinostat 0.065 | vorinostat 0.019 | citarinostat 0.024 | silmitasertib -0.019 | [5] -0.052 | [6] -0.041

NCAPG (UniProt Q9BPX3)
inactive: [1] -0.062 | [2] -0.036 | [3] -0.118 | [4] -0.06 | entinostat 0.073 | vorinostat 0.101 | citarinostat 0.067 | silmitasertib 0.1 | [5] 0.005 | [6] -0.016

OSTC (UniProt Q9NRP0)
UniProt Q9NRP0, sequence (Q9NRP0 whole entry, looked up): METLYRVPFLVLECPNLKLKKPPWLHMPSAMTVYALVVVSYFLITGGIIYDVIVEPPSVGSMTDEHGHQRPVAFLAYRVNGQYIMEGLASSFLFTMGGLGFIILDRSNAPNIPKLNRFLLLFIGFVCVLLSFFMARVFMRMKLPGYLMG
inactive: [1] -0.062 | [2] 0.028 | [3] -0.107 | [4] -0.134 | entinostat 0.039 | vorinostat -0.001 | citarinostat 0.074 | silmitasertib -0.011 | [5] 0.05 | [6] -0.067

NOP58 (UniProt Q9Y2X3)
inactive: [1] -0.012 | [2] 0.052 | [3] 0.316 | [4] 0.043 | entinostat -0.05 | vorinostat -0.087 | citarinostat -0.048 | silmitasertib 0.108 | [5] 0.082 | [6] -0.119

NELFA (UniProt Q9H3P2)
inactive: [1] 0.038 | [2] -0.016 | [3] 0.142 | [4] -0.245 | entinostat 0.002 | vorinostat 0.061 | citarinostat -0.169 | silmitasertib 0.065 | [5] -0.183 | [6] 0.002

NSMCE4A (UniProt Q9NXX6)
inactive: [1] 0.181 | [2] 0.059 | [3] 0 | [4] -0.023 | entinostat -0.087 | vorinostat -0.155 | citarinostat -0.018 | silmitasertib 0.149 | [5] -0.038 | [6] -0.067

NEU1 (UniProt Q99519)
inactive: [1] -0.081 | [2] -0.088 | [3] -0.114 | [4] -0.057 | entinostat 0.003 | vorinostat 0.159 | citarinostat 0.087 | silmitasertib 0.04 | [5] -0.066 | [6] -0.063

NOP56 (UniProt O00567)
inactive: [1] 0.162 | [2] 0.14 | [3] 0.197 | [4] 0.103 | entinostat -0.084 | vorinostat 0.014 | citarinostat -0.058 | silmitasertib 0.096 | [5] 0.09 | [6] -0.156

NUDT21 (UniProt O43809)
inactive: [1] -0.042 | [2] -0.002 | [3] 0.049 | [4] -0.007 | entinostat 0.037 | vorinostat -0.078 | citarinostat 0.029 | silmitasertib -0.124 | [5] 0.062 | [6] -0.131

MT-ATP6 (UniProt P00846)
UniProt P00846, sequence (P00846 whole entry, looked up): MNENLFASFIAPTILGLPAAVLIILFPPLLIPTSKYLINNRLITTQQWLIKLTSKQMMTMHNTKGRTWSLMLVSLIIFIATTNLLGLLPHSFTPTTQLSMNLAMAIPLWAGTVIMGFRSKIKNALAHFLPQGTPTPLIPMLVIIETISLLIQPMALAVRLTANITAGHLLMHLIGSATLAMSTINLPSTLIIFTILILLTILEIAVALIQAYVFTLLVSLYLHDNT
inactive: [1] -0.003 | [2] -0.007 | [3] 0.197 | [4] 0.081 | entinostat -0.018 | vorinostat -0.007 | citarinostat 0.097 | silmitasertib -0.005 | [5] 0.037 | [6] -0.04

NANS (UniProt Q9NR45)
inactive: [1] 0.043 | [2] -0.05 | [3] 0.02 | [4] -0.032 | entinostat 0.014 | vorinostat 0.116 | citarinostat 0.032 | silmitasertib -0.002 | [5] -0.011 | [6] 0

NMT2 (UniProt O60551)
inactive: [1] 0 | [2] -0.089 | [3] -0.168 | [4] -0.164 | entinostat -0.004 | vorinostat -0.049 | citarinostat 0.007 | silmitasertib -0.028 | [5] -0.017
active: [6] -0.491

NQO1 (UniProt P15559)
UniProt P15559, sequence (P15559 whole entry, looked up): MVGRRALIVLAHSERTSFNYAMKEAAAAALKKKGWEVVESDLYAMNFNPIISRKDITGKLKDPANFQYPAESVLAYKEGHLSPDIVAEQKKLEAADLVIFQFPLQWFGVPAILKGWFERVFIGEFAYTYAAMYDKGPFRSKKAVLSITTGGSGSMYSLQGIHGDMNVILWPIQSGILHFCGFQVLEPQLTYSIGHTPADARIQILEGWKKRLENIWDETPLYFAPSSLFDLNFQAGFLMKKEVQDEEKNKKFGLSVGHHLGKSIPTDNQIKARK
inactive: [1] -0.032 | [2] 0.039 | [3] -0.018 | [4] -0.034 | entinostat -0.013 | vorinostat -0.024 | citarinostat 0.009 | silmitasertib -0.058 | [5] -0.149 | [6] 0.068

MORF4L2 (UniProt Q15014)
UniProt Q15014, sequence (Q15014 whole entry, looked up): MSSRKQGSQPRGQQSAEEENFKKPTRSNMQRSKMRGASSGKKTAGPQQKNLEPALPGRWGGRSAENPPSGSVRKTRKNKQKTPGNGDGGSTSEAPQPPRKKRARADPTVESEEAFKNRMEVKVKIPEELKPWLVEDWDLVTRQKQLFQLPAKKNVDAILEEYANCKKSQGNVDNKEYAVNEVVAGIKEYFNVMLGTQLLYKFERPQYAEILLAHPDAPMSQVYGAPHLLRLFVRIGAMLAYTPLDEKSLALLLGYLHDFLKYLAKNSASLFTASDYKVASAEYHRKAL
inactive: [1] 0.021 | [2] 0.047 | [3] 0.123 | [4] 0.027 | entinostat -0.066 | vorinostat 0.04 | citarinostat -0.044 | silmitasertib 0.087 | [5] 0.04 | [6] -0.121

NAA38 isoform 2 (UniProt Q9BRA0)
UniProt Q9BRA0, sequence (Q9BRA0 whole entry, looked up): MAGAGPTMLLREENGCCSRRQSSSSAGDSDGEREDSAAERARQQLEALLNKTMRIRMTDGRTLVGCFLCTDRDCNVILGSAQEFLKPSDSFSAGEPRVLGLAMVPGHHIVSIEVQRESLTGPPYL
inactive: [1] -0.064 | [2] -0.029 | [3] -0.105 | [4] 0.026 | entinostat -0.009 | vorinostat -0.041 | citarinostat -0.152 | silmitasertib 0.017 | [5] 0.038 | [6] -0.264

NUP85 (UniProt Q9BW27)
inactive: [1] 0.01 | [2] -0.014 | [3] -0.092 | [4] -0.035 | entinostat -0.011 | vorinostat 0.021 | citarinostat 0.031 | silmitasertib 0.047 | [5] -0.041 | [6] -0.041

MPHOSPH10 (UniProt O00566)
UniProt O00566, sequence (O00566 whole entry, looked up): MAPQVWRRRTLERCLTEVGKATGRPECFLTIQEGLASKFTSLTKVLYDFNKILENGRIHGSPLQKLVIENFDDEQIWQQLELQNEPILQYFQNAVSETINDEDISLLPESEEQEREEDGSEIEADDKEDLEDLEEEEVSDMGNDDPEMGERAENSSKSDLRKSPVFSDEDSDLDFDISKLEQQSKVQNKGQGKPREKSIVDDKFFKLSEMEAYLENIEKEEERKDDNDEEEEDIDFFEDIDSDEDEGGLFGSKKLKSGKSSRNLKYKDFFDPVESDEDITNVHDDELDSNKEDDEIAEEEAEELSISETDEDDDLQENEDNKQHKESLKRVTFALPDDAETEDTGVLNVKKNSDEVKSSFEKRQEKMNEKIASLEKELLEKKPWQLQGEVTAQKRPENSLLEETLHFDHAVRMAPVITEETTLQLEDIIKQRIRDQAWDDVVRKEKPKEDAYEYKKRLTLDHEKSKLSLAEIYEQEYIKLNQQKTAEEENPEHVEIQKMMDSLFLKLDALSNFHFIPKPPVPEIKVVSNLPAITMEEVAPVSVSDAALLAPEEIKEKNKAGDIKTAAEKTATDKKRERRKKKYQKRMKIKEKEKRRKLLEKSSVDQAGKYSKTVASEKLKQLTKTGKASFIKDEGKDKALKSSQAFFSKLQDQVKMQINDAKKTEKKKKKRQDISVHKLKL
inactive: [1] 0.089 | [2] 0.016 | [3] 0.186 | [4] 0.064 | entinostat 0.017 | vorinostat 0.045 | citarinostat 0.062 | silmitasertib 0.112 | [5] 0.067 | [6] -0.169

NSUN2 (UniProt Q08J23)
inactive: [1] 0.029 | [2] -0.246 | [3] -0.106 | [4] -0.027 | entinostat 0.01 | vorinostat 0.137 | citarinostat 0.013 | silmitasertib 0.046 | [5] -0.026 | [6] -0.075

MRPS6 (UniProt P82932)
inactive: [1] 0.023 | [2] 0.009 | [3] -0.133 | [4] 0.003 | entinostat 0.03 | vorinostat 0.108 | citarinostat 0.079 | silmitasertib -0.036 | [5] -0.042 | [6] -0.031

MPP1 (UniProt Q00013)
inactive: [1] -0.083 | [2] -0.015 | [3] -0.159 | [4] -0.067 | entinostat 0.047 | vorinostat 0.093 | citarinostat 0.036 | silmitasertib 0.022 | [5] 0.027 | [6] -0.059

NBN (UniProt O60934)
inactive: [1] -0.021 | [2] -0.037 | [3] -0.078 | [4] -0.067 | entinostat 0.127 | vorinostat 0.091 | citarinostat 0.009 | silmitasertib -0.055 | [5] -0.104 | [6] 0

MYH10 isoform 3 (UniProt P35580)
inactive: [1] 0.014 | [2] -0.026 | [3] -0.102 | [4] -0.035 | entinostat 0.019 | vorinostat 0.004 | citarinostat 0.041 | silmitasertib -0.008 | [5] -0.036 | [6] 0.013
